According to the OligoGym collection:
Also: reference of the scale not given here.

These sequences were tested against COG2 (assay: pooled miR-30 sensor sort-seq; sequence = guide strand). Settings: shRNA.
TCATCTGACCAACACCTCCTAA gave a sensor-assay potency score (higher = more potent) of -1.05. With TAATCTCTTTACACTAGCCTGT the sensor-assay potency score (higher = more potent) was -0.36. In the case of TTAATCTCTTTACACTAGCCTG, the sensor-assay potency score (higher = more potent) is reported as -1.22. Sequence TTGTCGTCGTCGCTCATGCCAC has a sensor-assay potency score (higher = more potent) of -1.52. In the case of TTGAACAGCATGAAACTGTAAC, the sensor-assay potency score (higher = more potent) is reported as -0.748. TTTAATACATCTGACACGGTTT showed a sensor-assay potency score (higher = more potent) of -0.235. Work on ATCGACATCGAAATCTTCCTTC yielded a sensor-assay potency score (higher = more potent) of 0.744. In the case of TTTCTCATGAAATGCATCGGGA, the sensor-assay potency score (higher = more potent) is reported as -0.465.

These sequences were tested against COL16A1 in the same assay as above. Settings: shRNA.
Sequence TGTAGTAAGCCATTCTCTCATC has a sensor-assay potency score (higher = more potent) of -0.613. For TTGGTAAGGATCCCAGTTCTGC, the sensor-assay potency score (higher = more potent) was -0.831. Sequence TTGACTTCCAGGGATATCTGTG has a sensor-assay potency score (higher = more potent) of -0.154. TTGAACTCCTGGTAGACCGGGT was tested, and the sensor-assay potency score (higher = more potent) was 0.285. Work on TTCCAATTTGAGTCCTTCCTGC yielded a sensor-assay potency score (higher = more potent) of 0.311. Work on TGGTTTGCCACAGTCACCCTTA yielded a sensor-assay potency score (higher = more potent) of -0.19. In the case of ATGCAGGACACAAAGTCGCCAT, the sensor-assay potency score (higher = more potent) is reported as -0.876. In the case of TAGACCTTGCCTTCAGACTGTG, the sensor-assay potency score (higher = more potent) is reported as 0.244. TCGAACACAGTCATTGCCCCGT was tested, and the sensor-assay potency score (higher = more potent) was -0.664. Sequence TTTCTTCAGCAGTAGTGTCAGC has a sensor-assay potency score (higher = more potent) of -0.871. TTGAAGGCCAGGCAATCCGGGG showed a sensor-assay potency score (higher = more potent) of -1.21. Sequence TTTTAATGATCTCTTGTCTGAT has a sensor-assay potency score (higher = more potent) of -0.328. In the case of ATCTCTTGTCTGATGAACCTCT, the sensor-assay potency score (higher = more potent) is reported as -0.329. ATTTTAATGATCTCTTGTCTGA was tested, and the sensor-assay potency score (higher = more potent) was -0.577. TTCTCTGCCAATCTGACCAGGG showed a sensor-assay potency score (higher = more potent) of -0.174. TTAATGATCTCTTGTCTGATGA gave a sensor-assay potency score (higher = more potent) of -0.576. In the case of TGAACCTCTTGATTTCATCATA, the sensor-assay potency score (higher = more potent) is reported as -1.14. TTTAATGATCTCTTGTCTGATG was tested, and the sensor-assay potency score (higher = more potent) was -0.368. Sequence TTGTCTGATGAACCTCTTGATT has a sensor-assay potency score (higher = more potent) of -1.11. TTGAAACAGATACCACGTCTTC showed a sensor-assay potency score (higher = more potent) of -0.641. AAGTGTGACATTGCTGTCCCGG showed a sensor-assay potency score (higher = more potent) of -0.502. Work on TCTTGTCTGATGAACCTCTTGA yielded a sensor-assay potency score (higher = more potent) of 0.162. Sequence TTGCGGATCTTCTTGATGGCAG has a sensor-assay potency score (higher = more potent) of -0.676.

These sequences were tested against COL20A1 in the same assay as above. Settings: shRNA.
Sequence TAGGTCAGGGACTTCTTCCCGG has a sensor-assay potency score (higher = more potent) of -0.568. With AGCAGTGTGCACATCGTCCTGG the sensor-assay potency score (higher = more potent) was -0.7. With TAGAGCCTGACCTTGGAGCGGC the sensor-assay potency score (higher = more potent) was -0.375. In the case of TAGACGTCACTGACCCGTCTTG, the sensor-assay potency score (higher = more potent) is reported as -0.759. TATCTGAACTTGGAAATGCTAC gave a sensor-assay potency score (higher = more potent) of -0.775. In the case of TCGAACTTTGACACGTGTGAGG, the sensor-assay potency score (higher = more potent) is reported as -1.19. For TTGGTGTGAAGGCAACTTGGGG, the sensor-assay potency score (higher = more potent) was -0.796. TCAATCACAAACTCCCTCCGAG showed a sensor-assay potency score (higher = more potent) of 0.439. TCTTCCTGAGCTTTTCTCCTGG showed a sensor-assay potency score (higher = more potent) of -0.053.
